Compound activity: PubChem, National Center for Advancing Translational Sciences (NCATS)
Tb PGK inh: qHTS Assay to Find Inhibitors of Phosphoglycerate Kinase. AID 602233, 2012. Phosphoglycerate kinase, glycosomal (Trypanosoma brucei brucei), P07378. Potency, µM (doses to about 57.5 µM), inactives show at the top dose activity change, negative = inhibition, hits mostly inhibitors. 0.043% of 380,000 active. PGK/GAPDH coupled, Kinase-Glo luminescence, 60 min; also: potency is read from the fitted curve at half-maximal effect; nearly all actives have a fitted effect of over 60% in size
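Recombinant glycosomal PGK reaction used 1,3-bisphosphoglycerate generated in-well by GAPDH (100nM final) in 100mM TEA pH 7.6, 5mM MgCl2, 0.01% Tween-20. After 60 minutes at room temperature, ATP was read by Kinase-Glo Plus luminescence end-point.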
Tb PFK block: qHTS Assay to Find Inhibitors of T. brucei phosphofructokinase; T. brucei PFK, ADP-Glo luminescence; Potency, µM (titrated, usually from 57.5 µM), inactives show at the top dose activity, negative = inhibition, hits mostly inhibitors; 0.17% of 330,000 active; AID 485367, 2010;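 also: potency is read from the fitted curve at half-maximal effect; 0% = uninhibited 1x PFK enzyme wells and -100% = no-enzyme wells; nearly all actives have a fitted effect of over 60% in size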
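Activity is normalized to no-enzyme wells (full inhibition) and 1.25 nM enzyme wells (no inhibition). Reaction: 0.5 mM F6P, 0.1 mM ATP, 45 min RT, ADP-Glo luminescence; concentration-response curves fitted and classed by quality.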
Pin1 inhibitor: qHTS Assay to Find Inhibitors of Pin1; Pin1 FP peptide displacement, HiFluor488, 10 min; Peptidyl-prolyl cis-trans isomerase NIMA-interacting 1 (Homo sapiens), Q13526; 0.009% of 390,000 active; AID 504891, 2011; Potency, µM (series often up to 115 µM), inactives show at the highest dose activity, negative = inhibition, hits mostly inhibitors; active = well fitted inhibition curve with a large enough effect in the polarisation, with a control signal flat, not every such curve was filed as active; inconclusive = small, poorly fitted or top-dose-only effect, or effect the other way, or a change in a side signal; inactive = no such curve, though single readings can be large or run the other way; the % refers to the polarisation; also: potency is read from the fitted curve at half-maximal effect
Target sequence (Q13526 whole entry, looked up): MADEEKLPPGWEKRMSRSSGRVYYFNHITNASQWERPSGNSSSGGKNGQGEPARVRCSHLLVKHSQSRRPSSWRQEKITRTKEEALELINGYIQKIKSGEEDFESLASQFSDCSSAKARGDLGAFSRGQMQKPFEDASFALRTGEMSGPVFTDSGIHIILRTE
PI5P4K alpha inh: qHTS for Inhibitors of phosphatidylinositol 5-phosphate 4-kinase (PI5P4K); PI5P4Kalpha enzyme, ADP-Glo luminescence, 60 min; hits give low values; 1.2% of 330,000 active; max response, %; Phosphatidylinositol 5-phosphate 4-kinase type-2 alpha (Homo sapiens), P48426; AID 652105, 2013; active = max response of -50% or lower; inconclusive = between -30% and -50%; inactive = -30% or higher; also: value at the top dose of about 77 µM
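Single end-point luminescence (ADP-Glo) quantified ADP from PI5P4Kalpha turnover; ATP 5 microM final, 1 h at RT, 0.1% CHAPS and 0.28 mM EGTA in HEPES pH 7.4.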
PI4K2A block: qHTS for small molecular inhibitors of PI4K2A. purified PI4K2A, ADP-Glo luminescence, 1 h; hits give low values. activity change, negative = inhibition, % at 76.9 µM. 0.13% of 420,000 active. AID 1346378, 2018; in the data active = activity change below about -50%; inconclusive = mostly about -30% to -49%;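 also: -100% = wells without enzyme as full effect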
Target sequence (Q9BTU6 whole entry, looked up): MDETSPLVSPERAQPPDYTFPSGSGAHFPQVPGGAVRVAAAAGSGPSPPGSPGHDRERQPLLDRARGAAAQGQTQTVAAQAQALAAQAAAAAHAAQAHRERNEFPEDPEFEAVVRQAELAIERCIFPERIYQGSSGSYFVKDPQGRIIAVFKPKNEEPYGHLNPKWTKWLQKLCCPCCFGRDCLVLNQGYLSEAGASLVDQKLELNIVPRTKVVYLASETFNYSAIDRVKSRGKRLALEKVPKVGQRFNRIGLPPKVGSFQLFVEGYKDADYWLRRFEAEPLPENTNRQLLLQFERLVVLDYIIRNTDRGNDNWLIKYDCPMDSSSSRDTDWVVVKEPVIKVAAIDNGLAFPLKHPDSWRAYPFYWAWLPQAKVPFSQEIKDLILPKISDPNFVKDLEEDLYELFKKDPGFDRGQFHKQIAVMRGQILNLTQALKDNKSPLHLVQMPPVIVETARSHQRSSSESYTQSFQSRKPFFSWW
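Compounds are screened against recombinant PI4K2A using PI as substrate and ATP, the latter dispensed at 300 microM. Reactions run one hour at ambient temperature before ADP-Glo detection; full inhibition defined by wells lacking enzyme.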
Active calls of the source: *; i = inactive; ? = inconclusive; · = not tested or not shown. Many of the other results were omitted from the sample, so hits are more common in it than they were. Unless noted, calls follow the shape of the dose curve; as a rule, active = well fitted curve in the direction sought with a large enough effect; inconclusive = small, poorly fitted or top-dose-only effect, or another doubt; inactive = no such curve, though single readings can be large; an effect the other way counts as inactive or inconclusive. Unless noted, % is scaled to controls: 0 for no effect and ±100 for the full control effect.

SMILES | Tb PGK inh | Tb PFK block | Pin1 inhibitor | PI5P4K alpha inh | PI4K2A block
CC1=C(C#N)C(=O)NC(=O)/C1=C\c1ccc(-c2cc(C)c(C)cc2[N+](=O)[O-])o1 | -14.5% | -12.1% | · | -65.1* | -10.4
COc1cc(-c2ccc3ncnc(N(C)Cc4csc(C)n4)c3c2)cc(OC)c1OC | · | · | -0.8% | · | ·
COc1ccc(C)cc1Nc1n[n+](-c2ccccc2)c(-c2cc(OC)c(OC)cc2Br)s1 | -4.4% | 0.9% | 4.0% | -16.0 | -9.1
CCCCCCCCCCCCCCCC[N+](C)(C)CC | 10.6% | 3.7% | 5.9% | -62.8* | 1.0
COc1ccc(CN(Cc2ccccc2)C(=O)c2ccccc2N)cc1COc1ccc(NC(C)=O)cc1 | · | · | -1.8% | · | ·
COc1cc(/C=C2\SC(=O)N(CC(=O)Nc3cccc(C)c3)C2=O)cc([N+](=O)[O-])c1O | ? | -4.5% | · | -91.7* | 1.8
O=C(N/N=C/c1ccc2c(c1)OCO2)c1ccc2c(c1)OCCO2 | i | 0.1% | -2.6% | 0.1 | -4.7
Cc1cc(O)c(C(C)C)cc1N=Nc1ccccc1C(=O)O | 1.9% | -2.8% | 70.9% | -57.2* | 0.5
NNc1nc2sc3c(c2c(=O)n1Cc1ccccc1)CCC3 | 2.4% | -4.1% | 24.7% | -74.3* | -6.6
O=C(O)c1cc(N/N=C/c2ccc3c(c2)OCCO3)ccc1Cl | -3.4% | 10.3% | · | ? | -2.9
O=[N+]([O-])c1ccc(C=Nc2ccc(Cl)c([N+](=O)[O-])c2)s1 | · | 23.9µM* | · | · | ·
CN(C)c1ccc(N=Nc2nc3ccccc3n2C)cc1 | 14.1µM* | -28.2% | 23.7% | -59.3* | -69.5*
CCOC(=O)c1cccc(-c2cc(C(=O)OC)c3n(c2=O)CCC3)c1 | · | · | · | · | 2.0
O=C1NC[C@@H](Cc2ccc(O)cc2)N(CCc2cc(C(F)(F)F)cc(C(F)(F)F)c2)C1=O | · | · | · | -68.3* | -5.5
Cc1ccnc(NS(=O)(=O)c2ccc(NC(=O)Cc3cccs3)cc2)n1 | ? | -6.1% | 2.4% | -83.0* | -20.3
COc1ccc2cc(C(=O)NCc3ccco3)c(=O)oc2c1 | -0.8% | -15.4% | ? | 2.8 | -10.0
O=c1c(Cl)c(Cl)cnn1Cc1nnc(-c2ccc(Cl)cc2)o1 | -4.5% | -0.6% | ? | -57.8* | 5.7
N#Cc1c(N2CCCC(O)C2)nc(N)c2c(N)nc3c(c12)CC(=O)N3C12CC3CC(CC(C3)C1)C2 (stereo not given) | -1.1% | 1.9% | 28.8% | · | ?
O=C(OC12CCCN(C1)/C(=C/c1cccnc1)C2)c1ccc(F)cc1 (stereo not given) | · | · | · | · | 4.3
COc1cccc(C2CC(=O)N3CN(C4CCCCC4)CSC3=C2C#N)c1 (stereo not given) | i | · | -6.8% | · | 2.9
O=S(=O)(c1ccc2c(c1)OCCO2)N1CCN(S(=O)(=O)c2cccc[n+]2[O-])CC1 | · | · | 2.2% | · | ·
Cc1cc2c(s1)c1cnn(Cc3c(F)c(F)c(C(F)(F)F)c(F)c3F)c(=O)c1n2C | · | · | 1.0% | · | ·
CCOC(=O)C(=O)CCc1ccccc1 | · | · | · | · | -2.5
Clc1ccc(C(Cn2ccnc2)OCc2ccc(Sc3ccccc3)cc2)c(Cl)c1 (stereo not given) | · | · | · | · | -0.7
N#Cc1cccc(N=c2ssnc2Cl)c1 | -9.3% | ? | -2.4% | -76.9* | -3.4
SMILES | Tb PGK inh | Tb PFK block | Pin1 inhibitor | PI5P4K alpha inh | PI4K2A block
CCCCCNC(=O)C(c1cccc2ccccc12)n1c(=O)c(-c2ccco2)nc2ccccc21 (stereo not given) | · | · | · | -56.6* | -23.0
C=CCc1cc(/C=C/c2nc(O)c([N+](=O)[O-])c(=O)[nH]2)cc(OC)c1O | -23.8% | ? | ? | -64.5* | -25.0
CN=c1sc(C(=O)Nc2cccc(Cl)c2)cc(=O)n1C | i | -0.8% | ? | -62.3* | -3.3
COc1ccccc1OCC(=O)Nc1sc2c(c1C(N)=O)CCC2 | -5.4% | -13.4% | ? | ? | -10.8
COc1cc(/C=C(\C#N)c2[nH]nc(N)c2C#N)cc(OC)c1O | -2.6% | 2.8% | 49.5% | -64.3* | 6.1
c1ccc2c(c1)CCc1ccccc1N2 | · | · | · | · | 0.1
O=C(CSc1nnc(CCc2ccccc2)n1-c1ccc(Cl)cc1)c1ccccc1 | -9.2% | 3.2% | 2.2% | -50.1* | -1.1
Cc1nc(S/C(=C\c2ccc(-c3ccc(C(=O)O)c(Cl)c3)o2)C(=O)O)n[nH]1 | ? | 10.5% | 25.1% | -70.6* | -18.2
Cc1[nH]n(-c2ncc(-c3ccc(Cl)cc3)s2)c(=O)c1C(c1ccc(Cl)cc1)C(C#N)C#N (stereo not given) | -1.7% | -0.6% | · | -69.6* | 29.7
N#CC(C#N)=NNc1ccc2cn[nH]c2c1 | · | · | · | -63.6* | -8.3
O=C(Nc1nccs1)c1ccc2ccccc2c1 | -5.3% | -3.0% | -6.9% | -0.5 | 2.6
Cc1cc(N=Nc2ccccc2C(=O)O)c(C)c(C)c1O | -3.3% | 5.4% | 105.0% | -51.1* | -1.2
O=C(OCc1nnc(-c2ccccc2)o1)c1cc2ccccc2cc1O | -2.7% | -0.3% | 19.5% | -7.1 | 2.6
COc1ccc(-n2c(CCc3ccccc3)nnc2SCC(=O)c2ccc(Cl)cc2)cc1 | -9.7% | 0.0% | 19.0% | 4.1 | 6.4
COc1cc(Br)c(C(=O)c2nccc3cc(OC)c(OC)cc23)cc1OC | -4.4% | 0.3% | -0.2% | -7.0 | -52.1*
CCOc1ccc2c(ccc(/C=C/c3cc(C)c4cccnc4c3O)[n+]2C)c1 | ? | · | 21.4% | -84.7* | -58.4*
CN1CSC2=C(C#N)C(c3cccc(OCc4ccccc4)c3)CC(=O)N2C1 (stereo not given) | i | -1.9% | -13.9% | ? | -2.1
Clc1nssc1=Nc1ccc(Br)cc1 | 4.8% | ? | 0.8% | -56.7* | 7.1
COc1cc(/C=C2/C(=O)NN(c3ccc(F)cc3)C2=O)cc(Cl)c1O | -6.6% | -12.3% | 43.1% | ? | -0.5
CCC1=NN2C(=N)/C(=C\c3ccc(OCCOc4ccccc4)c(OC)c3)C(=O)N=C2S1 | · | -0.7% | · | · | ·
CCSc1nc2sc3c(c2c(=O)n1CC)CCC3 | -2.1% | -16.5% | -3.3% | 5.4 | -4.4
C=C(C)CN(CC)c1nc(N)c2c(N)nc3c(c2c1C#N)CC(=O)N3C12CC3CC(CC(C3)C1)C2 | -2.0% | 3.5% | 14.3% | -87.3* | ?
OCc1ccccc1N=c1ssnc1Cl | · | -7.1% | · | · | ·
O=C(O)c1cc(N/N=C/c2ccc3c(c2)OCO3)ccc1Cl | -8.5% | -2.9% | -11.9% | -53.1* | -11.7
